Screening data from PubChem BioAssay.
A549 viability = Nrf2 qHTS screen for inhibitors: counterscreen for cytotoxicity; A549 ARE-Fluc cells, CellTiter-Fluor viability, 18-24 h; Potency, µM (series often up to 46 µM), without a hit: top-dose activity change, negative = cytotoxicity, actives largely listed as inhibitors; 0.16% of 390,000 active; note: % is set by controls: 0 for no effect and ±100 for the full control effect
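A549 ARE-Fluc cells in 5% FBS OPTI-MEM, 5000 cells/well, rested 2 h then exposed to compounds in concentration-response for 18-24 h at 37 °C. Viability by CellTiter-Fluor fluorescence (Ex 405/Em 525) after 30 min; luciferase luminescence (BugLite, 15 min, RT) read afterwards.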
ELG1 DNA repair = qHTS screen for small molecules that inhibit ELG1-dependent DNA repair in human embryonic kidney (HEK293T) cells expressing luciferase-tagged ELG1 | HEK293T ELG1-luciferase reporter, luminescence, 16 h; DNA damage induced by 5-fluorouridine | Potency, µM (doses to about 46.1 µM), without a hit: at the highest dose activity change, negative = inhibition, actives largely listed as inhibitors | 2.3% of 330,000 active | AID 504467, 2011; note: % is set by controls: 0 for no effect and ±100 for the full control effect; nearly all actives have a fitted effect of over 55% in size
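Overnight (16 hr) co-exposure of 2,000 cells/well to 5-fluorouridine and compound at 37 °C preceded detection. Luciferase was quantified via ONE-Glo luminescence; loss of signal denotes inhibition.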
Nrf2 block = Nrf2 qHTS screen for inhibitors; 2.1% of 360,000 active; Potency, µM (highest dose often 46 µM), for the others: top-dose activity change, negative = inhibition, actives largely listed as inhibitors; AID 504444, 2011; A549 ARE-Fluc reporter, luciferase luminescence, 18-24 h; note: % is set by controls: 0 for no effect and ±100 for the full control effect; nearly all actives have a fitted effect of over 60% in size
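A549 ARE_Fluc cells (5000/well, 5% FBS OPTI-MEM) pre-incubated 2 h, then treated with compounds 18-24 h at 37C/5% CO2 in concentration-response. CellTiter-Fluor viability read first; BugLite luciferase luminescence after 15 min at room temperature gives Nrf2 activity.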
Nrf2 ARE act = qHTS of Nrf2 Activators | AID 624171, 2012 | 0.31% of 410,000 active | Potency, µM (titrated, usually from 46.1 µM), inactives show at the top dose activation, actives largely listed as activators | AREc32 ARE-luciferase reporter (MCF7-derived line), luminescence, 24 h; note: % of control where 0% means no effect; nearly all actives have a fitted effect of over 65% in size
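Luminescent ARE reporter assay in AREc32_Fluc cells: overnight plating at 37 deg C, 24 hr compound incubation, Steady-Glo added, 30 min RT before reading.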
The depositor's hits bear a star; ? = inconclusive; / = not tested or not shown; [ ] = dose if it differs, or a comment. Hits are enriched below; roughly 3.7% of the tested compounds scored in any of these assays. Calls come from the whole dose curve; as a rule, active = well fitted curve in the direction sought with a large enough effect; inconclusive = small, poorly fitted or top-dose-only effect, or another doubt; inactive = no such curve, though single readings can be large; an effect the other way counts as inactive or inconclusive. Potency is the fitted concentration of half-maximal effect.

SMILES	A549 viability	ELG1 DNA repair	Nrf2 block	Nrf2 ARE act
COCCN(C(=O)CSc1nnc(-c2ccco2)n1C)c1c(N)n(CC(C)C)c(=O)[nH]c1=O	10.8%	4.5%	0.5%	-1.3%
CC1=C(c2ccc(C)c(C)c2)S(=O)(=O)N(Cc2ccc(C(=O)NC(C)c3ccccc3)cc2)C1=O (stereo not given)	0.7%	/	2.0%	-0.7%
CC1CC1C(=O)Nc1nc(-c2ccc(Cl)s2)cs1 (stereo not given)	2.5%	10.1%	23.1µM*	5.2%
COc1ccc(/C=N/NC(=O)c2ccccc2OC)cc1COc1ccccc1[N+](=O)[O-]	-2.2%	13µM*	?	21.0%
Cc1ccc(S(=O)(=O)/N=C2/C=C(Sc3ncn[nH]3)C(=O)c3ccccc32)cc1	?	16.4µM*	?	-3.4%
Cc1ccc(C)c(N2CCN(C(=O)C3CCN(C(=O)c4cc5sccc5n4C)CC3)CC2)c1	?	/	20.6µM*	0.3%
CC(=O)N1c2ccc(S(=O)(=O)N3CCC(C(=O)Nc4cc(C)cc(C)c4)CC3)cc2CC1C (stereo not given)	5.0%	1.3%	-9.8%	-1.1%
Cc1cccc(-n2cnc3cc(C(=O)NC4CCCCCC4)ccc32)c1	?	/	/	-0.5%
Cc1cnc(NC(=O)Cc2ccc(C)c(C)c2)s1	-5.3%	?	-2.5%	0.2%
Cc1ccc([C@@H]2[C@@H]3C(=O)N(c4ccccc4)C(=O)[C@@H]3[C@]3(C)C(=O)N(Cc4ccc(-c5ccccc5)cc4)CC(=O)N23)o1	0.3%	7.2%	0.5%	1.8%
CN(C)S(=O)(=O)c1cccc(NC(=O)c2ccc(N3CCOCC3)c([N+](=O)[O-])c2)c1	-2.4%	18.4µM*	?	0.7%
O=C(NC1CCN(C(=S)Nc2ccccc2)CC1)C1CCCCC1	0.8%	2.6%	3.4%	-0.5%
Cc1ccc(NS(=O)(=O)c2ccc(NC(=O)C(C)Sc3ccc(Cl)cc3)cc2)c(C)c1 (stereo not given)	?	20.6µM*	-39.1%	-0.7%
Cc1ccc(S(=O)(=O)c2nc(NN(C)C)sc2Cl)cc1	-17.5%	?	23.1µM*	0.5%
COc1cccc(C2CC(c3cccc(NS(C)(=O)=O)c3)=NN2C(=O)c2ccccc2)c1OC (stereo not given)	?	-29.8%	?	3.0%
Cc1ccc2cc(CN(Cc3ccco3)C(=O)C3CCCCC3)c(=O)[nH]c2c1C	-8.1%	?	1.1%	-0.5%
COc1ccc([N+](=O)[O-])cc1NC(=O)C(C)Sc1ccc(C)cc1 (stereo not given)	-1.9%	?	18.4µM*	0.1%
CC(C)C(=O)Nc1cccc(S(=O)(=O)c2cccc(NC(=O)C(C)C)c2)c1	-17.2%	?	20.6µM*	1.6%
COc1ccc(NC(=O)CSc2ccc3c4c(cccc24)C(=O)c2ccccc2-3)cc1	?	5.0%	10.3µM*	4.5%
O=[N+]([O-])c1ccc(CSc2nnc(Cc3ccccc3)o2)cc1	-10.0%	-13.9%	-20.3%	-1.1%
O=C(NCCn1cc(SCc2ccccc2)c2ccccc21)c1ccccc1F	-26.7%	13µM*	?	2.2%
CC1=NN(c2ccccc2)C(=O)/C1=C\C=C\c1ccccc1	1.8%	18.3µM*	-14.5%	?
C[n+]1c(/C=C/c2ccc(O)cc2)ccc2ccccc21	-29.5%	8.0%	2.1%	20.0%
CCCN(CCC)C(=O)c1cc2c(=O)[nH]c3ccc(C)cc3c2s1	-22.4%	-17.7%	18.4µM*	-0.6%
Cc1cc(NC(=O)c2cc(-c3cccnc3)nc3c(C)c(C)ccc23)no1	2.1%	23.1µM*	/	-1.8%
SMILES	A549 viability	ELG1 DNA repair	Nrf2 block	Nrf2 ARE act
O=C(CSc1ccccc1Cl)N1CCC(c2nc3ccccc3s2)CC1	2.8%	-4.4%	?	1.1%
COc1cc(OC)cc(C(=O)Nc2cccc(NC(=O)c3ccccc3)c2)c1	2.3%	16.4µM*	?	-0.5%
Cc1nc2cc(-c3cccc(F)c3)nn2c(C)c1CCC(=O)NC(C)CCc1ccco1 (stereo not given)	0.3%	?	0.82µM*	1.2%
COc1cccc(C2CC(C(F)(F)F)n3ncc(C(=O)NC(C)(C)C)c3N2)c1 (stereo not given)	-1.3%	-16.6%	-22.5%	-0.1%
O=C1N=C(N2CCN(c3cccc4ccccc34)CC2)S/C1=C/c1cccs1	-5.5%	8.2µM*	/	3.0%
Cc1ccnc(Nc2cccnc2)n1	/	/	/	0.4%
CN(Cc1ccccc1)c1ncnc2sccc12	1.1%	-26.9%	16.4µM*	3.3%
CCc1cc2c(=O)c(-c3nc4ccccc4[nH]3)coc2c(CN2CCCCC2C)c1O (stereo not given)	-12.6%	20.6µM*	-9.6%	3.2%
CCCCNc1nc(Oc2ccc(=O)n(-c3ccccc3)n2)nc(N(CC)CC)n1	?	/	?	-0.2%
O=C(CSc1nc2c([nH]c3ccccc32)c(=O)n1-c1ccccc1F)Nc1ccccc1C(F)(F)F	-27.7%	/	/	0.9%
Cn1c(SCC(=O)N2CCCCC2)nc2c([nH]c3ccccc32)c1=O	-10.8%	-3.2%	-24.4%	-0.2%
Cc1cc(C(=O)OCC(=O)NCc2ccc(Cl)cc2)c(C)o1	1.4%	?	16.5%	0.2%
CCCc1nc2oc3c(NCC(C)O)ncnc3c2c2c1CCCC2 (stereo not given)	?	23.1µM*	-8.5%	2.4%
CCc1cc2c(NCC(=O)O)ncnc2s1	-2.2%	8.1%	-7.0%	-0.2%
COC(=O)C(NC(=O)CCc1c(C)nc2cc(-c3cccc(F)c3)nn2c1C)C(C)C (stereo not given)	-4.3%	/	?	-0.8%
COc1cccc(C2c3c(ncn(-c4ccccc4-c4ccccc4)c3=N)Oc3ccc4ccccc4c32)c1 (stereo not given)	-0.9%	/	17.9%	/
C#CC(=O)N(c1cccc(OC)c1)C(C(=O)NC1CCCC1)c1cccs1 (stereo not given)	-14.8%	20.6µM*	16.4µM*	-1.7%
C=CCN1C(=O)C(=Cc2ccc3c(c2)CCC3)SC1=S	/	/	/	-0.6%
O=C(CSc1ccc(Cl)cc1)N/N=C/c1ccc([N+](=O)[O-])o1	?	6.2%	23.1µM*	5.1%
CCCSc1ncc(Cl)c(C(=O)Nc2scc(-c3ccc(C)cc3)c2C(=O)OCC)n1	5.9%	/	22.8%	0.6%
COc1ccc(C(=O)NCc2nnc(SCC(=O)N3CCc4ccccc43)n2CCc2ccccc2)cc1	-0.5%	14.6µM*	-13.1%	0.1%
O=C(Nc1ccccc1F)c1cc(-c2ccco2)nc2ccccc12	2.9%	/	-3.3%	?
COc1cccc(/C=N/n2c(COc3ccccc3)n[nH]c2=S)c1	-2.7%	-6.7%	?	-0.2%
COC(=O)c1ccc2c(c1)C(C)(C)C(/C=C/c1ccccc1O)=[N+]2C	?	6.51µM*	/	?
CCOc1ccc(NC(=O)Cn2c(=O)n(Cc3ccc(C(=O)NCc4ccc5c(c4)OCO5)cc3)c(=O)c3ccccc32)cc1	0.4%	/	?	0.6%
